Source: PubChem BioAssay (EPA / NIEHS)
The source made the active and inactive calls. How the source made its calls: active means hit-call score of the fitted dose curve at least 0.9, where 1 is the maximum; inactive means score below 0.9.

Experiments:
[1] = ATG_CRE_CIS: Attagene CIS-FACTORIAL HepG2 Assay for human cAMP Responsive Element (CRE) binding protein 3 (AID 2282926); conditions: HepG2 CRE cis-reporter, Attagene multiplexed mRNA; actives raise or lower the signal
Summary of the method: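 Transfected HepG2 were treated for 24 hours, then RNA was extracted and reporter cDNA amplified with sequence-specific primers. Labelled fragments were separated by capillary electrophoresis, and the CRE signal was fitted bidirectionally with DMSO as baseline.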

[2] = biological target: CCAAT/enhancer-binding protein beta (Homo sapiens) (UniProt P17676); assay: ATG_C_EBP_CIS: Attagene CIS-FACTORIAL HepG2 Assay for human CCAAT/Enhancer Binding Protein (C/EBP) beta (AID 2282927); conditions: HepG2 Attagene cis-factorial transcription factor reporter; actives raise or lower the signal
Summary of the method: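 Following a 24 h incubation with test chemical, transfected HepG2 cells yielded RNA whose reporter transcripts were quantified by RT-PCR and fluorescent capillary electrophoresis, with DMSO serving as baseline for bidirectional fitting.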

[3] = ATG_CMV_CIS: Attagene CIS-FACTORIAL HepG2 Assay for human CMV (Internal Marker) (AID 2282928); conditions: HepG2 CMV promoter reporter, transcription factor profiling; actives raise or lower the signal;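 further: endpoint acts as a background internal control marker rather than a target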
Summary of the method: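 Cell system: HepG2, transiently transfected multiple reporter units under cis promoters. Exposure: 24 h. Detection: RT-PCR, FAM labeling, HpaI digestion, capillary electrophoresis. Analysis: bidirectional, DMSO baseline.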

[4] = ATG_DR4_LXR_CIS: Attagene CIS-FACTORIAL HepG2 Assay for human Liver X Receptor (LXR), DR4 submotif (AID 2282929); conditions: HepG2 Attagene DR4 cis-reporter, mRNA transcription; actives raise or lower the signal
Summary of the method: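 Fluorescence intensity of labelled reporter cDNA fragments, separated by capillary electrophoresis, gives the signal. HepG2 cells bearing cis-regulated reporter constructs were treated 24 h; activity fitted bidirectionally relative to DMSO negative control.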

[5] = biological target: Aryl hydrocarbon receptor (Homo sapiens) (UniProt P35869); assay: ATG_Ahr_CIS: Attagene CIS-FACTORIAL HepG2 Assay for human Aryl Hydrocarbon Receptor (Ahr) (AID 2282930); conditions: HepG2 AhR cis-factorial reporter transcription; actives raise or lower the signal
Summary of the method: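 Values derive from bidirectional fitting against DMSO negative control. Underlying signal: cis-element reporter mRNA in transiently transfected HepG2, harvested 24 h post-dose and measured by RT-PCR plus capillary electrophoresis.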

[6] = ATG_AP_1_CIS: Attagene CIS-FACTORIAL HepG2 Assay for human Activator Protein 1 (AP-1) (AID 2282931); conditions: HepG2 Attagene cis-factorial AP-1 reporter mRNA; actives raise or lower the signal
Summary of the method: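 Multiplexed HepG2 reporter assay, 24 h dosing. mRNA induction detected by RT-PCR plus capillary electrophoresis. Activity fitted in both directions against DMSO.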

[7] = ATG_AP_2_CIS: Attagene CIS-FACTORIAL HepG2 Assay for human Activator Protein 2 (AP-2) (AID 2282932); conditions: HepG2 AP-2 cis-reporter, Attagene transcription factor profiling; actives raise or lower the signal
Summary of the method: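 Bidirectional curve fitting against DMSO was applied to reporter mRNA signals from HepG2 cells 24 h after dosing. Cis-promoter reporter units, transiently transfected, were read by RT-PCR plus capillary electrophoresis.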

[8] = ATG_BRE_CIS: Attagene CIS-FACTORIAL HepG2 Assay for human Bone Morphogenetic Protein (BMP) Response Element (BRE) (AID 2282933); conditions: HepG2 BMP response element reporter, Attagene transcription factor profiling; actives raise or lower the signal
Summary of the method: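 Multiplexed cis-reporter assay, HepG2, 24 h exposure. mRNA from reporter units quantified via RT-PCR/CE; DMSO baseline; bidirectional curve fit.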

[9] = biological target: Retinoic acid receptor alpha (Homo sapiens) (UniProt P10276); assay: ATG_DR5_RAR_CIS: Attagene CIS-FACTORIAL HepG2 Assay for human Retinoic Acid Receptor Alpha (RARE), DR5 submotif (AID 2282934); conditions: HepG2 Attagene cis-factorial RARE DR5 reporter, mRNA; actives raise or lower the signal
Summary of the method: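 Endpoint fitted in both directions relative to DMSO as negative control. It reflects DR5 cis-element reporter mRNA induction in transiently transfected HepG2 cells, measured 24 h after dosing through RT-PCR and fluorescent capillary electrophoresis.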

[10] = biological target: Transcription factor E2F1 (Homo sapiens) (UniProt Q01094); assay: ATG_E2F_CIS: Attagene CIS-FACTORIAL HepG2 Assay for human E2F Transcription Factor 1 (AID 2282935); conditions: HepG2 Attagene cis-reporter, E2F reporter RNA transcripts; actives raise or lower the signal
Summary of the method: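 Multiplexed cis-reporter assay: HepG2, transient transfection, 24 h dosing, mRNA quantitation by labeled RT-PCR and CE.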

[11] = ATG_E_Box_CIS: Attagene CIS-FACTORIAL HepG2 Assay for human Enhancer Box (E-box) (AID 2282936); conditions: HepG2 E-box cis-reporter transcription, actives raise or lower the signal
Summary of the method: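 Multiplexed CIS reporter system in transiently transfected HepG2 cells measures native transcription factor activity. Reporter RNA after 24 h exposure is profiled by RT-PCR-capillary electrophoresis.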

[12] = ATG_M_61_CIS: Attagene CIS-FACTORIAL HepG2 Assay for M61 Transcription Factor (Internal Marker) (AID 2282937); conditions: HepG2 Attagene CIS-FACTORIAL M61 internal marker reporter; actives raise or lower the signal
Summary of the method: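 Endogenous transcription factor activity in HepG2 is read through transiently transfected cis-element reporter units. After 24 h dosing, RNA undergoes reverse transcription, PCR and primer extension with 6-FAM before capillary electrophoresis; DMSO-referenced bidirectional fit.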

[13] = ATG_EGR_CIS: Attagene CIS-FACTORIAL HepG2 Assay for human Early Growth Response 1 (EGR1) (AID 2282938); conditions: HepG2 Attagene CIS-FACTORIAL EGR reporter mRNA; actives raise or lower the signal
Summary of the method: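 Activity is taken as induction or loss of reporter mRNA versus DMSO, fitted bidirectionally. Transcripts from cis-regulated reporter units in transiently transfected HepG2 were measured after 24 h by RT-PCR with capillary electrophoresis.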

[14] = ATG_M_19_CIS: Attagene CIS-FACTORIAL HepG2 Assay for M19 Transcription Factor (Internal Marker) (AID 2282939); conditions: HepG2 Attagene CIS-FACTORIAL M19 internal marker reporter; actives raise or lower the signal
Summary of the method: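 Signals come from fluorescence of labelled reporter-specific PCR fragments resolved by capillary electrophoresis, following 24 h treatment of HepG2 cells transfected with cis-promoter reporter units; activity was fitted in both directions relative to DMSO.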

[15] = ATG_Ets_CIS: Attagene CIS-FACTORIAL HepG2 Assay for human Erythroblast Transformation Specific (ETS) (AID 2282941); conditions: HepG2 ETS cis-reporter transcription, actives raise or lower the signal
Summary of the method: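 After transient cis-reporter transfection, HepG2 cells receive test chemical for 24 h. Reporter mRNA levels, measured by RT-PCR and capillary electrophoresis fluorescence, are analysed bidirectionally relative to the DMSO baseline.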

[16] = biological target: Hepatocyte nuclear factor 3-beta (Homo sapiens) (UniProt Q9Y261); assay: ATG_FoxA2_CIS: Attagene CIS-FACTORIAL HepG2 Assay for human Forkhead box A2 (FOXA2) (AID 2282942); conditions: HepG2 cis-reporter transcription factor activity, 24 h; actives raise or lower the signal
Summary of the method: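 Reporter transcript induction is measured by fluorescence after capillary electrophoresis of RT-PCR products from HepG2 cells exposed 24 h. Cis-regulated reporter units report endogenous factor activity; curves fitted both directions against DMSO.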

[17] = ATG_FoxO_CIS: Attagene CIS-FACTORIAL HepG2 Assay for human Forkhead box O (FoxO) (AID 2282943); conditions: HepG2 Attagene cis-reporter, FoxO element, mRNA; actives raise or lower the signal
Summary of the method: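 Values reflect reporter mRNA induction or loss in HepG2 cells 24 h post-dosing, fitted bidirectionally with DMSO as negative control and baseline. Detection used RT-PCR and fluorescence capillary electrophoresis.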

[18] = ATG_GATA_CIS: Attagene CIS-FACTORIAL HepG2 Assay for human GATA Binding Protein (AID 2282944); conditions: HepG2 GATA cis-element reporter, Attagene multiplex mRNA; actives raise or lower the signal
Summary of the method: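 After transfecting HepG2 cells with multiple cis-regulated reporter units, chemicals are dosed for 24 h; isolated RNA undergoes RT-PCR and fluorescent labeling before capillary electrophoresis, with activity expressed against DMSO.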

[19] = ATG_GLI_CIS: Attagene CIS-FACTORIAL HepG2 Assay for human Zinc Finger Protein GLI1 (AID 2282945); conditions: HepG2, Attagene cis-factorial reporter mRNA, GLI element; actives raise or lower the signal
Summary of the method: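 HepG2 cells transiently transfected with cis-promoter multiplexed reporter units report endogenous transcription factor activity. After 24 h chemical exposure, reporter mRNA was quantified by RT-PCR, 6-FAM labelling, HpaI digestion and capillary electrophoresis, with bidirectional fitting against DMSO.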

Measured: AC50

Sequence of CCAAT/enhancer-binding protein beta (Homo sapiens) (P17676 whole entry, looked up): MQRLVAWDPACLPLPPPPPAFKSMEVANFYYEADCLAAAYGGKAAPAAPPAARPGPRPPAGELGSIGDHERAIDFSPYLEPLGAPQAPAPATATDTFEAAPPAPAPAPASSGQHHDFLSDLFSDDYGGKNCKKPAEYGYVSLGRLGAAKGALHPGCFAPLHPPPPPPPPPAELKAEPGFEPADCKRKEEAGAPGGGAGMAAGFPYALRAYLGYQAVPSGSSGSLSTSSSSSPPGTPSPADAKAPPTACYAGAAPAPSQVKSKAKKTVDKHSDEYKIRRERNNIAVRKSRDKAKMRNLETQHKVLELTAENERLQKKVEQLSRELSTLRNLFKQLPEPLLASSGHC
Sequence of Hepatocyte nuclear factor 3-beta (Homo sapiens) (Q9Y261 whole entry, looked up): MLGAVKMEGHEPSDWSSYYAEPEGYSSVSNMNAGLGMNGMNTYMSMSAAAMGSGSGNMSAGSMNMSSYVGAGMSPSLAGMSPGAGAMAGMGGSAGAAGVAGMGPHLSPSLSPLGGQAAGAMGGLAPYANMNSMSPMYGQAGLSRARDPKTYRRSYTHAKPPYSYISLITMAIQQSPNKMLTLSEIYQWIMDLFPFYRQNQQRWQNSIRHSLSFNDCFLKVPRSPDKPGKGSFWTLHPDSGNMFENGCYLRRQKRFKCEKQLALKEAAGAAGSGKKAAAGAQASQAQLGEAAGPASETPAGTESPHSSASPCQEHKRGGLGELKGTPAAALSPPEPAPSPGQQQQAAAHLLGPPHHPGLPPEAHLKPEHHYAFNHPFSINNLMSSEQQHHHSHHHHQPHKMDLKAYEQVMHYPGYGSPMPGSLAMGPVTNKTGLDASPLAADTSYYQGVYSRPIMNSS
Sequence of Aryl hydrocarbon receptor (Homo sapiens) (P35869 whole entry, looked up): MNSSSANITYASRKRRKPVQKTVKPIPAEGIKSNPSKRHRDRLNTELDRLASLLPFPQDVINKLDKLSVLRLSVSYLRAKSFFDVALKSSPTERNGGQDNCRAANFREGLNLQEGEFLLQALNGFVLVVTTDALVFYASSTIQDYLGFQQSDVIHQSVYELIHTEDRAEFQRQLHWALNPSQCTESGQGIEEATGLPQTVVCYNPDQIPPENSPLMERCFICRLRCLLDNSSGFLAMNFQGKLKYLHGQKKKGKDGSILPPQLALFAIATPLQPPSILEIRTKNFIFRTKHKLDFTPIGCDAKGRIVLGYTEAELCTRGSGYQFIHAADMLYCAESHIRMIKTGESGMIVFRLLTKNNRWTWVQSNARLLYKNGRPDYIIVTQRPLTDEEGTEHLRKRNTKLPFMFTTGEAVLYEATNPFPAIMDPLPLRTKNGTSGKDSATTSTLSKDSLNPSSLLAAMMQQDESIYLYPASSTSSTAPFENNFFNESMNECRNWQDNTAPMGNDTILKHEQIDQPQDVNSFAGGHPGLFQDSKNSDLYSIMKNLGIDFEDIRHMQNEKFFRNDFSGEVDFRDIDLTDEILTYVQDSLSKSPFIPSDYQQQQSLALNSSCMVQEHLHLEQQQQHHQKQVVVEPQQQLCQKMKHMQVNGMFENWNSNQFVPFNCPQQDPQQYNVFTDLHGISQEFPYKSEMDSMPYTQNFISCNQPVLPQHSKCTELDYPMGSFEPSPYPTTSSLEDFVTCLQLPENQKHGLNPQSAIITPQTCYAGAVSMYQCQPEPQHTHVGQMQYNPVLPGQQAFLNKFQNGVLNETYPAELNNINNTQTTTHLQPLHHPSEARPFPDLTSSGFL
Sequence of Transcription factor E2F1 (Homo sapiens) (Q01094 whole entry, looked up): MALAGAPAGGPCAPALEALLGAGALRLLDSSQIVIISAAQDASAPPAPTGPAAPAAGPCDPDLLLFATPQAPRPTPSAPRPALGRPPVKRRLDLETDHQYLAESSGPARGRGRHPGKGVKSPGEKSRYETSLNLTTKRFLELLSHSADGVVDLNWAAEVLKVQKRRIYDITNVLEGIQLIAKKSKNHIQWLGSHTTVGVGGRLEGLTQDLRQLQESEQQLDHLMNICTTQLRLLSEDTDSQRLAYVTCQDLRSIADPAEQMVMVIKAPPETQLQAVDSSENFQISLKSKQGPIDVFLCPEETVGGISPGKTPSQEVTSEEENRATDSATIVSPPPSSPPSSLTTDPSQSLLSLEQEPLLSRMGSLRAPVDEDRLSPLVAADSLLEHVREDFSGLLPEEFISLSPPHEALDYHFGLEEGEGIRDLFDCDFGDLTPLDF
Sequence of Retinoic acid receptor alpha (Homo sapiens) (P10276 whole entry, looked up): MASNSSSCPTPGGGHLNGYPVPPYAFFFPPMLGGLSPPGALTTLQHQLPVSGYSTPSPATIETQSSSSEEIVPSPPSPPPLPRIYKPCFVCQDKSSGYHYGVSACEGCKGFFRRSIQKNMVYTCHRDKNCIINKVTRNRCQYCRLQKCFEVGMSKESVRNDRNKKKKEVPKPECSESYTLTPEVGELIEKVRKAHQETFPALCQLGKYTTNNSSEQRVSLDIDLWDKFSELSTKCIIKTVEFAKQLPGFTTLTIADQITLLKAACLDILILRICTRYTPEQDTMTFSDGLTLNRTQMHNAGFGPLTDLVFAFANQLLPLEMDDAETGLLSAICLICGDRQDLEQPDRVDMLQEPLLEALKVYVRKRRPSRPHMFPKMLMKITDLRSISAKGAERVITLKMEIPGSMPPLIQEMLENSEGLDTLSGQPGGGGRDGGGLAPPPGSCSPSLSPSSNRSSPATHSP

CCCC[n+]1ccccc1
inactive: all assays above

CC(C)=CCC[C@](C)(O)[C@@H]1CC=C(C)CC1
active: [3] 49.5 µM
not listed: [13]
inactive: all other assays above

CN(C)C(=N)N=C(N)N
not listed: [12]
inactive: all other assays above

CCCCCCCCCCCCN(CCCCCCCCCCCC)CCCCCCCCCCCC
inactive: all assays above

CCCCCC=CCC(=O)OC
not listed: [12]
inactive: all other assays above

O=c1cc(-c2ccccc2)oc2cc(O)cc(O)c12
active: [3] 3.31 µM | [4] 7.76 µM | [5] 5.85 µM | [11] 25.9 µM
not listed: [18]
inactive: all other assays above

CC(C)=CCC/C(C)=C/COC=O
inactive: all assays above

O=C(O)CCCCCCCC(=O)O
not listed: [18]
inactive: all other assays above
